Out of some 59,000 compounds screened, about 6,500 (11%) were called active. About 15% were inconclusive and are not listed. No stated cut-off is given here; in the data, active means max dye-equivalent concentration above about 10 nM; inconclusive means mostly about 1.1 nM to 9.6 nM; inactive means weaker than that. Only a selection was taken, and actives are over-represented in it overall.

The assay in a line: qHTS Assay for Spectroscopic Profiling in A350 Spectral Region. The following applies: Compound autofluorescence, 340/450 nm, Alexa 350 dye-equivalents; active compounds read high. An excerpt: NIH Molecular Libraries Screening Centers Network [MLSCN]
NIH Chemical Genomics Center [NCGC]
Occasionally, the artifactual effect may originate from the compounds own spectral or other biophysical properties which generally tend to track its assay concentration. Pre-screening/profiling the library with respect to the compounds spectral properties should help one exclude false positives early on. While the most informative fluorescent profiling data set is obtained by performing a full excitation and emission scan of each well by using a monochromator-based plate reader, such an approach is practical only on a very limited scale as scanning each well requires long time. An alternative approach, applied here, is to perform plate reader scans using selected excitation and emission wavelength pairs to generate a multidimensional relational database that correlates compound concentration and the respective relative fluorescence intensity at a given wavelength set. A standard curve of Alexa 350 (A 350) present on each plate as six-point concentration series, was used to compute a normalized fluorescence response, termed dye-equivalent concentration, for each compound at each concentration.
NCGC Assay Protocol Summary:
100 mM Tris buffer, pH 8.0
The wells in columns 1 through 4 of a Kalypsys polypropylene 1536-well compound plate were filled with standard solutions of fluorophore corresponding to the spectral region of interest. Solutions of A 350 were placed in the following wells: I1, J1: 3 mM, I2, J2: 300 uM, I3, J3: 30 uM, I4, J4: zero (DMSO), K1, L1: 3 uM, K2, L2: […], K3, L3: 300 nM, K4, L4: zero (DMSO).
Six uL of buffer were dispensed to 1536-well Greiner black plates. Compounds and dye standards (23 nL) were transferred via Kalypsys PinTool. The plates were incubated for 15 min at room temperature, and then read on ViewLux (Perkin-Elmer) High-throughput CCD imager using 340 nm and 450 nm excitation and emission filter set.
Keywords: NIH Roadmap, MLSCN, MLI, MLSMR, qHTS, NCGC, A350, A-350, Fluorescent Profiling.
Take `COc1ccccc1N1CCN(C(=O)c2cc(-c3ccc(Cl)c(Cl)c3)on2)CC1`: the max dye-equivalent concentration entry is “inactive”.
Consider `O=C(c1cc(C(F)(F)F)cc(C(F)(F)F)c1)N1CCC[C@@]2(CCN(c3ccccn3)C2)C1`, for which the max dye-equivalent concentration result is “inactive”.
For `Nc1ccc2c3c(cccc13)C(=O)NC2=O`, the max dye-equivalent concentration entry was “inactive”.
With `Cc1ccccc1-c1nc(N(C)Cc2ccco2)c2ccccc2n1`, the max dye-equivalent concentration result is “inactive”.
The result for `Cc1cc(C)c(C#N)c(SCS(=O)c2ccc(C(C)(C)C)cc2)n1` (stereo not drawn) reads “inactive”; that for `O=c1[nH]nc(Cc2ccccn2)c2ccccc12`, “inactive”; that for `O=C(Nc1ccc(-c2nnc(-c3ccccc3)o2)cc1)c1ccc(Br)o1`, 68 nM (active).
The result for `Cc1ccc(S(=O)(=O)c2c(N)n(C)c3nc4ccccc4nc23)cc1` reads 3600 nM (active); that for `O=c1nc(N2CCOCC2)nc2n1CCO2`, “inactive”.
`CC1CCc2c(sc3c2C2=NS(=O)(=O)CCN2C=N3)C1` (stereo not drawn): the max dye-equivalent concentration was 29 nM (active).
In the case of `O=c1[nH]c(=O)n(Cc2ccco2)c2c1C(C(F)(F)F)(C(F)(F)F)N=C(c1ccco1)N2`, the max dye-equivalent concentration was 18 nM (active).
On to `Cc1ccc(-c2nc(COC(=O)c3c(C)noc3C)cs2)cc1`, for which the max dye-equivalent concentration entry was “inactive”.
On to `CCCCCC(=O)Nc1ccc2oc(-c3ccncc3)nc2c1`, for which the max dye-equivalent concentration was 29 nM (active).
For `CC(C)(CNCC(O)c1ccccc1)N1CCOCC1` (stereo not drawn), the max dye-equivalent concentration entry is “inactive”.
The result for `COc1cc(-c2nn3c(-c4cccc(C)c4)nnc3s2)cc(OC)c1OC` reads 2600 nM (active); that for `Cc1oc2nc(SCC(=O)NCc3cccnc3)nc(N)c2c1C`, “inactive”; that for `CCOC(=O)C1=C(CNC2CCCCC2)NC(=O)NC1c1cc(C)ccc1C` (stereo not drawn), “inactive”.
Take `CCC(c1nnnn1Cc1ccccc1)N(Cc1cc2cc(OC)ccc2[nH]c1=O)CC1CCCO1` (stereo not drawn): the max dye-equivalent concentration was 32 nM (active).
As for `O=C1NC(c2ccncc2)Nc2sc3c(c21)CCCC3` (stereo not drawn), the max dye-equivalent concentration is 58 nM (active).
For the compound `C=CCn1c(SCn2nnc3ccccc3c2=O)nnc1-c1ccc(Cl)cc1`, the max dye-equivalent concentration result is “inactive”.
Take `CC1(C)CC(=O)c2cc(OCC(=O)NCC3CCCO3)ccc2O1` (stereo not drawn): the max dye-equivalent concentration was 1600 nM (active).
Take `CCn1c(COc2cccc(OC)c2)nnc1SCC(=O)N1CCOCC1`: the max dye-equivalent concentration result was “inactive”.
For `CCOC(=O)N1CCC(NC(=O)Cc2cn(C)c3ccccc23)CC1`, the max dye-equivalent concentration result is “inactive”.
Regarding `Cc1ccc(Oc2ccc(N)cc2)cc1`, the max dye-equivalent concentration entry is “inactive”.
Turning to `CCOC(=O)N1CCN(C(=O)C2CCN(S(C)(=O)=O)CC2)CC1`, the max dye-equivalent concentration entry is “inactive”.
Turning to `CC(=O)Nc1ccc(NS(=O)(=O)c2cc(C)sc2C)cc1`, the max dye-equivalent concentration entry is “inactive”.
For `CCN(CC(=O)NCc1cccs1)c1nnnn1-c1ccccc1`, the max dye-equivalent concentration result is “inactive”.
Consider `CCCc1[nH]nc2c1C(c1ccc(OC)c(Cn3nc(C)c(Br)c3C)c1)C(C#N)=C(N)O2` (stereo not drawn), for which the max dye-equivalent concentration result is “inactive”.
With `O=C(CCC(=O)c1cccs1)NCc1ccccc1`, the max dye-equivalent concentration entry was “inactive”.
Consider `CCC1(C)Cc2c(sc3nc4n(c(=O)c23)CCCS4)CO1` (stereo not drawn), for which the max dye-equivalent concentration is 56 nM (active).
Turning to `CC(=O)OC(C)C[N+](C)(C)C` (stereo not drawn), the max dye-equivalent concentration is 570 nM (active).
Turning to `Cc1nc(NCCN)c(C#N)c2c1COC(C)(C)C2`, the max dye-equivalent concentration was 16 nM (active).
As to `CN(C)CCCn1c2ccccc2c2cnccc21`, the max dye-equivalent concentration result is “inactive”.
For `COc1ccc(-c2nnc(SCC(=O)c3cccs3)o2)c(OC)c1` the value was “inactive”; for `C=CCn1c(CC(=O)Nc2cccc(OC)c2)nnc1SCC(=O)NC1CCCCC1`, “inactive”; for `O=C(Nc1ccncc1)c1c(F)cccc1F`, “inactive”.
For the compound `O=C(Oc1cccnc1)c1cc2ccccc2oc1=O`, the max dye-equivalent concentration was 96 nM (active).
In the case of `Cc1cc(Cl)c(S(=O)(=O)Nc2ccc3c(c2)OCCO3)cc1OCC(N)=O`, the max dye-equivalent concentration result was “inactive”.
For `O=C(NCc1ccccn1)c1c(O)c2c([nH]c1=O)CCCC2`, the max dye-equivalent concentration entry was “inactive”.
For the compound `CCOC(=O)CSc1nc2c(sc(=S)n2CCc2ccccc2)c(=O)n1Cc1ccco1`, the max dye-equivalent concentration entry is “inactive”.
Consider `Brc1ccc(Nc2c3c(nc4ncnn24)CCC3)cc1`, for which the max dye-equivalent concentration entry was “inactive”.
For the compound `Cc1nnc(C)n1/N=C/c1ccc(C(C)C)cc1`, the max dye-equivalent concentration result is “inactive”.
`COc1ccc2[nH]c3c(=O)n(Cc4ccco4)cnc3c2c1`: the max dye-equivalent concentration was 55 nM (active).
As for `Cc1c(-c2nn(C)c(=O)c3ccccc23)oc2ccc(F)cc2c1=O`, the max dye-equivalent concentration entry is “inactive”.
On to `Cc1ccccc1NC(=O)c1cc(S(=O)(=O)N2CCOCC2)cs1`, for which the max dye-equivalent concentration entry is “inactive”.
Turning to `O=C(c1ccccc1-c1ccccc1)N1CCOCC1`, the max dye-equivalent concentration entry was “inactive”.
On to `NC(=O)C1(N2CCCCC2)CCN(C(=O)c2ccc(C#Cc3ccccc3)o2)CC1`, for which the max dye-equivalent concentration entry was “inactive”.
As to `Oc1ccc2nc(Cc3ccccc3)[nH]c2c1`, the max dye-equivalent concentration entry was “inactive”.
`Cc1nc2nc3c(cn2n1)C(=O)CC(c1ccccc1)C3` (stereo not drawn): the max dye-equivalent concentration result is “inactive”.
The result for `COC(=O)c1ccc(CSc2nncn2C)cc1` reads “inactive”; that for `CNC(=O)c1ccc2nc(NC(C)=O)sc2c1`, “inactive”.
In the case of `COc1cccc(-c2nc(S(=O)(=O)c3ccccc3)c(N3CCOCC3)o2)c1`, the max dye-equivalent concentration result was “inactive”.
As to `CCCCN(CCCC)C(=O)CCS(=O)(=O)c1ccc2c(c1)n(C)c(=O)c(=O)n2C`, the max dye-equivalent concentration result was “inactive”.

Values taken from PubChem BioAssay AID590 (National Center for Advancing Translational Sciences (NCATS), 2007).
